Screening data from PubChem.
HP1b binding inh: HP1-beta chromodomain-methylated histone interaction inhibition. AlphaScreen HP1-beta / biotin-H3K9me3 peptide binding. Potency, µM (top dose mostly 114 µM), without a hit: top-dose activity change, negative = inhibition, hits mostly inhibitors. 0.56% of 390,000 active; further: nearly all actives have a fitted effect of over 70% in size
Target sequence (P83916 whole entry, looked up): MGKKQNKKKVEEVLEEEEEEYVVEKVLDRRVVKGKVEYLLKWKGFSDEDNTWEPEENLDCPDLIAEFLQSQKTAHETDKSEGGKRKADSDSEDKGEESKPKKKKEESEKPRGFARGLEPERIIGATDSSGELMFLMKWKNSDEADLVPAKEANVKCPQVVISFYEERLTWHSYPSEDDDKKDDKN
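Compound inhibition of the preformed complex between 50 nM HP1-beta and 50 nM biotinylated H3K9me3 peptide was read by AlphaScreen. Buffer was PBS pH 7.4 with 0.01% Tween-20. Incubations ran 30 min at room temperature, with 10 ug/mL donor/acceptor beads.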
JMJD2A Tudor inh: inhibitors of human JMJD2A Tudor domain. O75164. AlphaScreen JMJD2A-Tudor / H3K4me3 peptide binding. Potency, µM (top dose mostly 114 µM), for the others: top-dose activity change, negative = inhibition, most hits filed as inhibitors. 4.4% of 390,000 active. AID 504339; further: on the % scale 0 is the no-effect control and ±100 the full control effect; nearly all actives have a fitted effect of over 50% in size
Sfp PPTase inh: blocks B. subtilis Sfp PPTase activity. 3.5% of 310,000 active. Biochemical Sfp PPTase activity, qHTS. Q9F4F7. Potency, µM, for inactives: largest response in the series, negative = inhibition, usual class: inhibitors. AID 1490;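 further: the enzyme is Sfp with the accession as filed and its product quenches rhodamine fluorescence; 0% = enzyme reaction without inhibitor and -100% = no enzyme wells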
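Compounds were incubated with enzyme (final 15 nM) for 15 min at room temperature before substrate addition started the reaction. Fluorescence at 525 nm excitation, 598 nm emission was recorded immediately and after 30 minutes.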
BAZ2B block: BAZ2B (human) inhibition. Q9UIF8. AlphaScreen BAZ2B-H3K14Ac peptide displacement. Potency, µM (titrated, usually from 114 µM), without a hit: top-dose activity change, negative = inhibition, most hits filed as inhibitors. 4.4% of 360,000 active. AID 504333; further: on the % scale 0 is the no-effect control and ±100 the full control effect; nearly all actives have a fitted effect of over 60% in size
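Complex of BAZ2B and biotin-H3K14Ac (50 nM apiece) forms over 30 min at RT, then faces library compounds up to 110 uM for another 30 min; AlphaScreen beads added, 20 min dark incubation, luminescence read.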
G9a inh: blocks human histone lysine methyltransferase G9a. G9a H3K9 monomethylation, AlphaScreen, 2 h. Q96KQ7. 8.8% of 350,000 active. Potency, µM (doses to about 102 µM), inactives show top-dose activity, negative = inhibition, hits mostly inhibitors; further: on the % scale 0 is the no-effect control and ±100 the full control effect; nearly all actives have a fitted effect of over 75% in size
Target sequence (Q96KQ7 913-1193 limits assumed): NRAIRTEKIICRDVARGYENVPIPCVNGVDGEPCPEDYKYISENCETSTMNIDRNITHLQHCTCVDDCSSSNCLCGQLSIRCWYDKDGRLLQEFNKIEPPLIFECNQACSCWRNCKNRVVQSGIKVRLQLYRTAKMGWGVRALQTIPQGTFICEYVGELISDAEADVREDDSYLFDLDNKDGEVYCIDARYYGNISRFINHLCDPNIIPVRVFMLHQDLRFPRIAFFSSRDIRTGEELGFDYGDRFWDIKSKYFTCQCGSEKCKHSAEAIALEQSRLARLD
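G9a (20 nM) was preincubated 15 min with compound, then reacted 2 h at room temperature with 500 nM biotin-H3K9 peptide and 20 µM SAM. Monomethyl-H3K9 detected by AlphaScreen using anti-H3K9me1 antibody.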
TDP1 inh: TDP1 (human) enzyme inhibition; Q9NUW8; 0.28% of 350,000 active; Potency, µM (doses to about 130 µM), for the others: at the highest dose activity change, negative = inhibition, most hits filed as inhibitors; recombinant TDP1, AlphaScreen DNA substrate cleavage; AID 485290; further: on the % scale 0 is the no-effect control and ±100 the full control effect; nearly all actives have a fitted effect of over 40% in size
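Recombinant human Tdp1 (E. coli-expressed, 1 nM final) preincubated with compounds 15 min at room temperature, then 5'-biotin/3'-phosphotyrosine-FITC DNA substrate (15 nM final) added for 5 min. AlphaScreen beads (10 ug/ml final) added 10 min; cleavage lowers signal.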
* = called active by the depositor; [ ] = dose if it differs, or a comment. Shown are actives, neighbours in structure and some others; about 12% of the full set was active somewhere. The call rests on the fitted dose curve; in most records, active means well fitted curve in the direction sought with a large enough effect; inconclusive means small, poorly fitted or top-dose-only effect, or another doubt; inactive means no such curve, though single readings can be large; an effect the other way counts as inactive or inconclusive. Potency means the concentration at half of the fitted maximal effect.

What do the screens show for `Cc1[nH]nc(SCC(=O)Nc2ccc(C#N)cc2)c1[N+](=O)[O-]`?
HP1b binding inh: 21.5%; JMJD2A Tudor inh: -11.0%; Sfp PPTase inh: -21.4%; BAZ2B block: -6.8%; G9a inh: 35.5µM*; TDP1 inh: 3.4%

Results for CCCCCS(=O)(=O)c1oc(-c2cccs2)nc1S(=O)(=O)c1ccc(C)cc1 ?
HP1b binding inh: 53.5%; JMJD2A Tudor inh: -14.9%; BAZ2B block: -5.2%; G9a inh: 3.55µM*; TDP1 inh: 1.2%

Results for COc1ccc(-c2noc(CSc3nc(-c4ccccc4)cc(=O)[nH]3)n2)cc1 ?
HP1b binding inh: 36.8%; JMJD2A Tudor inh: -17.9%; Sfp PPTase inh: inconclusive; BAZ2B block: 26.0%; G9a inh: 39.8µM*; TDP1 inh: 6.6%

Results for COc1ccc(N2C(=O)[C@@H]3C(c4cccnc4)=NO[C@@H]3C2=O)cc1 ?
HP1b binding inh: 26.4%; JMJD2A Tudor inh: -35.1%; Sfp PPTase inh: 79.4µM*; BAZ2B block: -20.2%

How did NC(=O)c1nsc(C(=O)N(Cc2ccco2)C(C(=O)NCc2ccccc2)c2ccc(O)cc2)c1N (centres undefined) do in these assays?
HP1b binding inh: inconclusive; JMJD2A Tudor inh: -21.9%; Sfp PPTase inh: 10.9%; BAZ2B block: -20.0%; G9a inh: 4.4%[59 µM]; TDP1 inh: 2.7%

How did CCCCn1cc2c(c1-c1ccccc1Br)c(=O)n(C)c(=O)n2C do in these assays?
HP1b binding inh: 28.3%; JMJD2A Tudor inh: inconclusive; BAZ2B block: inconclusive; G9a inh: -25.6%[59 µM]; TDP1 inh: 7.0%

How did COCCCN=C1NN=C(c2cc(C)n(-c3ccccc3F)c2C)CS1 do in these assays?
HP1b binding inh: -3.9%; JMJD2A Tudor inh: inconclusive; Sfp PPTase inh: inconclusive; BAZ2B block: 70.8µM*; G9a inh: 50.1µM*; TDP1 inh: 8.9%

Results for COC(=O)C1=C(C)N(c2cc(Cl)cc(Cl)c2)C(=O)C1 ?
HP1b binding inh: 11.3%; JMJD2A Tudor inh: -20.1%; Sfp PPTase inh: 3.3%; BAZ2B block: -3.7%; G9a inh: 44.7µM*; TDP1 inh: 1.0%

What do the screens show for `CCOc1cc(/C=N/n2cnnc2)ccc1OCC(=O)Nc1ccccc1OC`?
HP1b binding inh: 26.4%; JMJD2A Tudor inh: -14.0%; Sfp PPTase inh: 7.4%; BAZ2B block: 1.6%; G9a inh: -5.7%[12.7 µM]; TDP1 inh: 7.1%

Results for Cn1cnnc1SCC(=O)NN1C(=O)NC(C)(c2ccccc2)C1=O (centres undefined) ?
HP1b binding inh: 26.0%; JMJD2A Tudor inh: -10.6%; Sfp PPTase inh: 4.7%; BAZ2B block: -30.4%; G9a inh: 22.4µM*; TDP1 inh: 0.0%

Results for Cc1ccc(C)c(S(=O)(=O)Nc2nc3ccc(S(N)(=O)=O)cc3s2)c1 ?
HP1b binding inh: -15.5%; JMJD2A Tudor inh: 50.1µM*; Sfp PPTase inh: inconclusive; BAZ2B block: 7.9%; G9a inh: 10µM*; TDP1 inh: -5.4%

Results for C/C(CC(=O)Nc1ccc(N(C)C)cc1)=N\NC(=O)c1ccc([N+](=O)[O-])cc1Cl ?
HP1b binding inh: inconclusive; JMJD2A Tudor inh: inconclusive; Sfp PPTase inh: -13.8%; BAZ2B block: inconclusive; G9a inh: 44.7µM*; TDP1 inh: 3.5%

Results for CN(C)CCCN(C(=O)c1ccco1)c1nc2cc3c(cc2s1)OCO3 ?
HP1b binding inh: 27.8%; JMJD2A Tudor inh: -23.0%; Sfp PPTase inh: -1.4%; BAZ2B block: -17.9%; G9a inh: -47.4%; TDP1 inh: 4.1%

How did COc1ccc(NC(=S)N(CCc2c(C)[nH]c3ccc(C)cc23)Cc2cccs2)cc1 do in these assays?
HP1b binding inh: 10.9%; JMJD2A Tudor inh: inconclusive; Sfp PPTase inh: -0.2%; BAZ2B block: inconclusive; G9a inh: 50.1µM*; TDP1 inh: -1.3%

Results for COc1ccccc1C(=O)CC(=O)c1ccccc1 ?
HP1b binding inh: 109.8%; JMJD2A Tudor inh: 58.8%; Sfp PPTase inh: -5.7%; BAZ2B block: 21.6%

What do the screens show for `Cc1cccc(-c2oc3ccc(-c4ccc5c(c4)OCO5)cc3c2/C=C/c2ccc(N)cc2)c1`?
HP1b binding inh: 42.2%; JMJD2A Tudor inh: -8.6%; Sfp PPTase inh: 26.4%; BAZ2B block: -3.5%; G9a inh: 16.8%

What do the screens show for `Cc1ccc(C(=O)Nc2c(C)cc(-c3ccccc3)oc2=O)cc1`?
HP1b binding inh: 20.2%; JMJD2A Tudor inh: -13.8%; Sfp PPTase inh: -1.8%; BAZ2B block: -13.8%; G9a inh: 1.7%; TDP1 inh: 7.5%

How did Cc1cc(C)c(-n2[nH]nnc2=S)c(C)c1 do in these assays?
HP1b binding inh: -17.1%; JMJD2A Tudor inh: 31.6µM*; Sfp PPTase inh: 28.2µM*; BAZ2B block: inconclusive; G9a inh: 14.1µM*; TDP1 inh: 10.1%

How did CC(C)(C)NC(=O)CN(C(=O)CS(=O)CC(=O)Nc1ccc(F)cc1)c1ccc2c(c1)OCCO2 (centres undefined) do in these assays?
HP1b binding inh: 30.4%; JMJD2A Tudor inh: 0.0%; Sfp PPTase inh: 7.4%; BAZ2B block: -0.3%; G9a inh: -25.7%; TDP1 inh: 2.7%

Results for CCOc1ccc(CO/N=C/c2c(C)[nH]c(=O)[nH]c2=O)cc1 ?
HP1b binding inh: 33.1%; JMJD2A Tudor inh: -18.7%; Sfp PPTase inh: 0.5%; BAZ2B block: -2.7%; G9a inh: 6.2%[59 µM]; TDP1 inh: 1.2%

Results for CC(C)CN(C(=O)COC(=O)c1cc2c(s1)CCC2)C1CCS(=O)(=O)C1 (centres undefined) ?
HP1b binding inh: -12.0%; JMJD2A Tudor inh: inconclusive; Sfp PPTase inh: 1.5%; BAZ2B block: 56.2µM*; G9a inh: -33.9%[59 µM]; TDP1 inh: 12.6µM*

Results for COc1ccc(-c2nnc(SC)nc2-c2ccc(OC)c([N+](=O)[O-])c2)cc1[N+](=O)[O-] ?
HP1b binding inh: inconclusive; JMJD2A Tudor inh: 2.51µM*

Results for O=C1CCc2cc(S(=O)(=O)Nc3cccc(Cl)c3)ccc2N1 ?
JMJD2A Tudor inh: -10.9%; TDP1 inh: 0.3%

What do the screens show for `COc1cc(OC)cc(-c2sc3ccc(OC)cc3c2-c2ccc(OCCN3CCCCC3)cc2)c1`?
HP1b binding inh: -32.5%; JMJD2A Tudor inh: 20µM*; TDP1 inh: 6.3%[56.1 µM]

Results for CC(C)OCC1CC(CC(=O)Nc2ccc([N+](=O)[O-])cc2)C(=O)O1 (centres undefined) ?
HP1b binding inh: 36.0%; JMJD2A Tudor inh: -4.1%; Sfp PPTase inh: 6.5%; BAZ2B block: 6.4%; G9a inh: 6.7%[0.501 µM]; TDP1 inh: -3.7%

What do the screens show for `Cc1ccc(NC(=O)CN2C(=O)NC(C)(c3ccc(Cl)cc3)C2=O)cc1S(=O)(=O)N1CCOCC1` (centres undefined)?
HP1b binding inh: 20.7%; JMJD2A Tudor inh: -13.8%; Sfp PPTase inh: 30.4%; BAZ2B block: -33.5%; G9a inh: 2.9%[59 µM]; TDP1 inh: 5.7%

What do the screens show for `CCCCN1CC(c2nc3ccccc3n2CCCCOc2ccccc2C)CC1=O` (centres undefined)?
HP1b binding inh: 34.2%; JMJD2A Tudor inh: -12.3%; BAZ2B block: -0.6%; G9a inh: inconclusive; TDP1 inh: 2.9%
